Source: PubChem BioAssay (National Center for Advancing Translational Sciences (NCATS))
A selection: hits, their analogues and other compounds. The true share with any hit is near 19%.
DT40 TDP1 no CPT: qHTS for Inhibitors of human tyrosyl-DNA phosphodiesterase 1 (TDP1): qHTS in cells in absence of CPT; DT40 Tdp1-/- hTDP1 cells, no CPT, ATP luminescence, 48 h; Potency, µM (highest dose often 46.2 µM), without a hit: at the top dose activity change, negative = growth inhibition, actives largely listed as inhibitors; 420,000 tested, 15% active; further: potency means the concentration at half of the fitted maximal effect; on the % scale 0 is the no-effect control and ±100 the full control effect; nearly all actives have a fitted effect of over 55% in size
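A cellular qHTS used chicken DT40 cells lacking endogenous Tdp1 but carrying stably transfected human TDP1. Compounds were applied without camptothecin, and cell growth kinetics were judged by ATP-dependent luminescence after ≥48 hr.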
IL1B secr inh: inflammasome signaling inhibition, IL-1 beta readout | activity change, % at 57.5 µM | THP-1 LPS/ATP IL-1B secretion, AlphaLISA, 16 h; stronger effect = lower value | 360,000 tested, 4.7% active; in the data active means activity change below about -50%; inconclusive means mostly about -30% to -49%; further: on the % scale 0 is the no-effect control and ±100 the full control effect
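THP-1 cells pretreated 1 hr with compounds (up to 57.5 uM final), then stimulated with LPS (250 ng/mL final) plus ATP (1.25 mM final); secreted IL-1B measured by AlphaLISA after 16 hr, decreased signal indicating inhibition.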
TGFb SMAD3 inh: blocks TGF-b signaling; 410,000 tested, 1.2% active; Potency, µM (highest dose often 46.1 µM), inactives show at the top dose activity, negative = inhibition, usual class: inhibitors; HepG2 CAGA-GFP TGF-b/SMAD3 reporter, GFP fluorescence, 18 h; TGF-beta stimulated, 500 pg/mL final; further: potency means the concentration at half of the fitted maximal effect; on the % scale 0 is the no-effect control and ±100 the full control effect; nearly all actives have a fitted effect of over 65% in size
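Inhibition of TGF-beta-driven CAGA-GFP reporter expression in HEPG2 cells is measured by cellular GFP fluorescence after 18 h stimulation with 500 pg/mL recombinant TGF-beta in 1% FBS medium at 37 degrees C.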
HepG2 tox: counter-screen for TGF-b inhibitors: cytotoxicity in HepG2 cells; Potency, µM (titrated, usually from 46.1 µM), for the others: at the highest dose activity change, negative = cytotoxicity, actives largely listed as cytotoxic; 410,000 tested, 0.76% active; HepG2 CAGA-GFP viability, ATP luminescence, 18 h; further: potency means the concentration at half of the fitted maximal effect
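CellTiter-Glo luminescence gave cytotoxicity after 18 hours at 37 degrees C. The cells were HepG2 CAGA-GFP in 1% FBS DMEM, stimulated with 500 pg/mL TGF-beta after compound addition. %Activity was normalised to no-cell wells (complete cell-killing) and DMSO (no toxicity), and curves were fitted and classified.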
TDP1 block: inhibitors of human tyrosyl-DNA phosphodiesterase TDP1. Q9NUW8. recombinant TDP1, AlphaScreen DNA substrate cleavage. Potency, µM (doses to about 130 µM), without a hit: at the highest dose activity change, negative = inhibition, hits mostly inhibitors. 350,000 tested, 0.28% active; further: potency means the concentration at half of the fitted maximal effect; on the % scale 0 is the no-effect control and ±100 the full control effect; nearly all actives have a fitted effect of over 40% in size
Target sequence (Q9NUW8 whole entry, looked up): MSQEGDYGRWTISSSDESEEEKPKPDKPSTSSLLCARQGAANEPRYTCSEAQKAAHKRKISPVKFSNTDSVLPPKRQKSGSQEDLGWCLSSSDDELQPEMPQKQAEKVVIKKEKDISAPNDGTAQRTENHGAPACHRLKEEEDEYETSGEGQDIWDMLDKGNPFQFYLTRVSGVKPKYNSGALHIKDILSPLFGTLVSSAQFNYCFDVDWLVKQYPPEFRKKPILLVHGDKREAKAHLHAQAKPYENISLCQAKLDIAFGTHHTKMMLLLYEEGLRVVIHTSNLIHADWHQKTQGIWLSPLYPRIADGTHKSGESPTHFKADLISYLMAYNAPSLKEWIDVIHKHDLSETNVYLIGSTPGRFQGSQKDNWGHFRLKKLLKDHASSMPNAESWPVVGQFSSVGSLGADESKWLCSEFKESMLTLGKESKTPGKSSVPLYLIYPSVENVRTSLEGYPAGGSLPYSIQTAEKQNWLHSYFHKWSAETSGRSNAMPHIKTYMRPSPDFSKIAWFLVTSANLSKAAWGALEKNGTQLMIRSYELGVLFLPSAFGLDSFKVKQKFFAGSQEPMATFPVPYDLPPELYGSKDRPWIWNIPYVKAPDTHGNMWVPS
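Steps: enzyme plus compound, 15 min RT; add biotin/phosphotyrosine-FITC oligonucleotide (15 nM final), react 5 min; add donor/acceptor beads (10 ug/ml final), 10 min; read AlphaScreen. Tdp1 at 1 nM final.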
TDP1 cell CPT: growth inhibition of DT40 Tdp1-/-;hTDP1 cells with camptothecin (screen for TDP1 inhibitors); 420,000 tested, 12% active; chicken DT40 Tdp1-/-;hTDP1 cells + 20 nM CPT, ATP luminescence, 48 h; Potency, µM (highest dose often 46.2 µM), for the others: at the highest dose activity change, negative = growth inhibition, hits mostly inhibitors; further: potency means the concentration at half of the fitted maximal effect; on the % scale 0 is the no-effect control and ±100 the full control effect; nearly all actives have a fitted effect of over 55% in size
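Chicken DT40 Tdp1-/- cells stably complemented with human TDP1 were seeded at 400 cells/well in medium containing 20 nM camptothecin, exposed to pin-transferred compounds, and grown at 37 °C for at least 48 hr. Viability was read as ATP luminescence.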
* marks the source's active call; other numbers are inactive results; ? = inconclusive; . = no result shown; [ ] = remark or other dose. Unless noted, the call rests on the fitted dose curve; in most records, active means well fitted curve in the direction sought with a large enough effect; inconclusive means small, poorly fitted or top-dose-only effect, or another doubt; inactive means no such curve, though single readings can be large; an effect the other way counts as inactive or inconclusive.

SMILES	DT40 TDP1 no CPT	IL1B secr inh	TGFb SMAD3 inh	HepG2 tox	TDP1 block	TDP1 cell CPT
CCCC12CN3CCN(CC(C3)/C1=N\NC(=O)c1ccncc1)C2	-33.3%	-2.0	-19.4%	5.6%	2.6%	-17.1%
COc1ccc(-n2nnnc2C(c2ccccc2OC(F)(F)F)N2CCC3(CC2)C(=O)NCN3c2ccccc2)cc1 (stereo not drawn)	23.1µM*	0.0	11.2µM*	-31.9%	.	18.4µM*
CCN1CC2(OC(=O)c3ccccc3NC(C)=O)CCC(OC)[C@]34C1[C@H](CC23)[C@@]1(O)C[C@H](OC)[C@H]2CC4C1(O)[C@H]2OC (stereo partly drawn)	.	.	.	.	8.2%	.
COc1cccc(CNC(=O)c2cc3c(-c4ccccc4F)nn(C)c3s2)c1	16.4µM*	.	-16.9%	-26.5%	-2.3%	?
CCOC(=O)c1cccc(C2=C(CNC(C)=O)[C@H]3CC[C@@H](C2)N3Cc2ccccc2)c1	?	-14.6	2.5%	-37.7%	.	-3.0%
CC(=O)c1cn(Cc2ccccc2F)c2ccccc12	4.61µM*	-3.7	?	-67.8%	.	8.2µM*
CNC(=O)OCC[N+](C)(C)C	-19.3%	.	.	.	5.7%	5.1%
COc1cc(C(=O)Nc2ccc(Br)cc2C(=O)c2ccccc2Cl)cc(OC)c1OC	23.1µM*	27.6	?	-43.2%	-2.7%	?
Cn1c(=O)n(C)c2cc(CNCCc3ccccc3F)ccc21	?	.	-2.2%	-3.1%	-1.6%	?
CCn1nc(-c2cccs2)nc2c(=O)n(C)c(=O)nc1-2	1.16µM*	-67.6*	?	0.355µM*	1.9%	0.581µM*
COC(=O)C1=C(c2ccccc2OCc2ccccc2)C[C@@H]2CC[C@H]1N2C(=O)NCc1cccc(F)c1	?	?	?	30.6%	-0.2%	?
Cc1nn(Cc2ccccc2Cl)c(C)c1C(=O)OCC(=O)NC1CCCC(C)C1C (stereo not drawn)	23.1µM*	-7.8	0.0%	-7.4%	5.5%	20.6µM*
CCCCCn1c(=O)c(C(=O)Nc2ccccc2Cl)c(O)c2ccccc21	5.17µM*	37.3	19.5%	-2.9%	.	5.17µM*
CCOC(=O)CC1c2ccccc2-n2nncc2CN1Cc1ccc(OC)cc1 (stereo not drawn)	?	8.6	-0.1%	-5.9%	.	?
CC[C@@]1(C(=O)OC)N[C@H](CN(C)C(=O)Nc2ccc(C(F)(F)F)cc2)[C@@H]2C(=O)N(Cc3ccccc3)C(=O)[C@@H]21	?	-19.0	-6.8%	-1.7%	-0.4%	?
CCOC(CN1CCN(CC(C)C(=O)c2ccccc2)CC1)c1ccccc1 (stereo not drawn)	26.6µM*	.	.	.	.	?
CN(C)C(=O)Cl	.	.	.	.	-2.5%	.
O=C(c1ccccc1F)c1cn(Cc2ccccc2)c2ccccc12	?	-6.1	-3.8%	1.4%	-5.9%	?
S=C(S)N1CCCC1	0.0531µM*	5.5	12.5%	-0.2%	2.8%[56.1 µM]	0.0596µM*
Cc1cccc(-n2c(-c3cccs3)nc3ccccc3c2=O)c1	?	24.0	?	-10.3%	2.7%	16.4µM*
